FLuc inh – Photinus pyralis luciferase inhibition; purified P. pyralis luciferase, luminescence, biochemical; Potency, µM (top dose mostly 115 µM), usual class: inhibitors; 76,000 tested, 2.5% active; note: nearly all actives have a fitted effect of over 65% in size
Target sequence (P08659 whole entry, looked up): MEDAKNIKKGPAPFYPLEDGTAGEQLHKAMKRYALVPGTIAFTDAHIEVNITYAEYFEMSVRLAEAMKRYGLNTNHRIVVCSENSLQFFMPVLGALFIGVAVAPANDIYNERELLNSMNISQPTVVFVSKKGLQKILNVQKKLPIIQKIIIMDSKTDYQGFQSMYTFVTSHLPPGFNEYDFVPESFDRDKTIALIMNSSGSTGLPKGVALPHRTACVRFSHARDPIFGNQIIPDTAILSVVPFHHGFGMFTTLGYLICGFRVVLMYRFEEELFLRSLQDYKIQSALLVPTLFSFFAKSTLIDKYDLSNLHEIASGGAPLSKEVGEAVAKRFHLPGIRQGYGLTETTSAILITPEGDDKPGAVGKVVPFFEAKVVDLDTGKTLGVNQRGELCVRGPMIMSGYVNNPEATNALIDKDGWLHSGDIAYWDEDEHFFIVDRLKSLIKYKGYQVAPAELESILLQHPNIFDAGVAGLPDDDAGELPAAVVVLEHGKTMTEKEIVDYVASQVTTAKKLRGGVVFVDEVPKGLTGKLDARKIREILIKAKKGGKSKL
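Luminescence read by CCD imaging after purified firefly luciferase (10nM final) was added to substrate buffer holding 10uM D-luciferin and 10uM ATP, pH 7.5, pre-dosed with compound.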
NIH3T3 tox – NIH 3T3 cell cytotoxicity; NIH 3T3 viability, CellTiter-Glo ATP luminescence, 48-72 h; 94,000 tested, 4.3% active; Potency, µM (top dose mostly 96.7 µM), without a hit: top-dose activity change, negative = cytotoxicity, hits mostly inhibitors; note: nearly all actives have a fitted effect of over 55% in size
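Viability of NIH 3T3 cells after 48 or 72 hr compound treatment at 37 °C was assessed by CellTiter-Glo, with luminescence imaged following a 10 min room-temperature step.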
hNpr1 antagonist – blocks ANP-stimulated signaling of human Npr1 receptor; P16066; HEK293 hNpr1 GloSensor cGMP, ANP-stimulated luminescence; Potency, µM (series often up to 46.3 µM), inactives show at the highest dose activity change, negative = inhibition, actives largely listed as inhibitors; 76,000 tested, 1.6% active; AID 1347048; calls by dose curve; note: nearly all actives have a fitted effect of over 60% in size
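Compound pre-incubated 30 min at room temperature on GloSensor-loaded HEK293 cells stably carrying hNpr1 and the pGS-40F cGMP biosensor. Stimulation uses hNppA at 0.1 nM final; luminescence is taken at baseline and 20 min post-agonist.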
HEK cytotox – cytotoxic compounds in HEK 293 cells; Potency, µM (highest dose often 115 µM), for the others: at the highest dose activity change, negative = cytotoxicity, usual class: inhibitors; HEK 293 viability, ATP luminescence (CellTiter-Glo), 48-72 h; AID 1345083; 94,000 tested, 6.6% active; note: nearly all actives have a fitted effect of over 60% in size
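qHTS cytotoxicity; HEK 293, 250 cells/well; compound pinned; 48 or 72 hr, 37 degree Celsius, 5% CO2, 95% humidity; CellTiter-Glo, 10 min RT; luminescence (ATP).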
* hit, by the source's call; i = inactive; ? = inconclusive; . = no result given; [ ] = remark or other dose. This is a sample that favours compounds with a hit; in the whole collection about 11% have one here. Unless noted, calls come from the whole dose curve; as a rule, active = well fitted curve in the direction sought with a large enough effect; inconclusive = small, poorly fitted or top-dose-only effect, or another doubt; inactive = no such curve, though single readings can be large; an effect the other way counts as inactive or inconclusive. % is set by controls: 0 for no effect and ±100 for the full control effect; potency is the fitted concentration of half-maximal effect.

SMILES | FLuc inh | NIH3T3 tox | hNpr1 antagonist | HEK cytotox
Cc1ccccc1CN1C[C@H](O)C[C@H]1c1nc(-c2ccncc2)no1 | i | ? | 2%[70.6 µM] | ?
COc1ccc(Cn2c3c(c(=O)n2Cc2ccccc2)CCN(C(=O)c2nc4ccccc4[nH]2)C3)cc1 | i | 20µM* | -20% | ?
Cc1ccc(C)c(-c2cc3c(=O)n(CCNC(=O)c4ccccc4)ccn3n2)c1 | i | ? | -13% | ?
CC(Nc1ccc(-c2nc(CCCc3ccccc3)no2)cn1)c1cnn(C)c1 (centres undefined) | 16µM* | ? | -24% | ?
Cn1nccc1C(=O)N1CCC2(CC1)CC(N(Cc1ccccc1)C1CC1)CCO2 (centres undefined) | i | -6% | -17% | ?
COc1ccc(Nc2nc(-c3c(C)noc3C)cc3cc(CN(C)C)oc23)cn1 | i | 79µM* | -1%[70.6 µM] | 79µM*
Cc1cc(C(=O)N2CC(F)(F)C[C@H]2c2nc(C3CC3)no2)on1 | i | -14% | 3% | -4%
Cc1cccc(-n2cc(CN3CCCC(C)(O)C3)c(-c3cccc(F)c3)n2)c1 (centres undefined) | 18µM* | 89µM* | 6% | ?
COCc1nc(-c2ccc(OC3CCN(C(=O)Cc4c[nH]c5ccccc45)C3)cc2)no1 (centres undefined) | i | ? | ? | 35µM*
O=C(c1cc(-c2cccc(C(F)(F)F)c2)c2nncn2n1)N1CCC(N2CCCCC2)CC1 | . | -27% | . | ?
O=c1cc(N2CCOCC2)oc2c(-c3ccccc3Oc3ccccc3)nccc12 | i | ? | -2%[70.6 µM] | ?
Cc1onc(C(=O)N2CCC(CCOc3ccc(F)cc3)C2)c1Cn1cc(Cl)cn1 (centres undefined) | i | 45µM* | ? | ?
Cn1c(=O)cc(C(=O)NC2CCCc3c2[nH]c2ccc(Cl)cc32)c2ccccc21 (centres undefined) | i | ? | 0% | 32µM*
Cc1nc(CCC(=O)N2CCCC(CCc3c(F)cccc3F)C2)n[nH]1 (centres undefined) | i | -1% | 5% | -6%
COCC1CN(Cc2ccc(Br)s2)CC12CCNCC2 (centres undefined) | ? | ? | -3% | ?
O=C1COc2ccc(Nc3cccc(F)c3)nc2CN1CCOc1ccccc1 | i | 89µM* | ? | 89µM*
CNCCN1C(=O)CC[C@H]2CN(c3ncc(Cl)cc3F)CC[C@H]21 | i | -34% | -6% | ?
COc1ccc(-c2nc(-c3c(C)noc3C)cc3cc(CN(C)C)oc23)cn1 | i | 50µM* | -1%[70.6 µM] | ?
COc1ccc(-c2cc3nc4c(c(=O)n3[nH]2)CCN(C(=O)COc2ccccc2C)C4)cc1 | 14µM* | -19% | -10% | -24%
Fc1ccccc1-c1noc(N2CCCCC2)n1 | 1.6µM* | ? | 10µM* | ?
c1cc(-c2cc3c(ccn3Cc3ccncc3)c(N3CCOCC3)n2)cc(N2CCOCC2)c1 | i | 32µM* | -2% | ?
COc1ccc(C(=O)NC2CCN(c3cc(-c4ccc(Cl)cc4)[nH]n3)C2)cc1F (centres undefined) | i | ? | -7% | 40µM*
Cc1cnc(CC2CCN(C(=O)C(C)C)C2)n1C1CC1 (centres undefined) | i | -14% | 6% | -16%
COc1ccc(-c2ccccc2C(=O)NC2CCc3ccccc32)nn1 (centres undefined) | . | 0% | . | 1%
C=CCNC(=O)c1coc(COc2ccc3c(c2)C(c2cccc(C)c2)N(C(=O)C2CC2)CC3)n1 (centres undefined) | i | ? | -15% | 35µM*
SMILES | FLuc inh | NIH3T3 tox | hNpr1 antagonist | HEK cytotox
COc1ccc(CN2CCCn3nc(C)c(-c4ccccc4C(C)C)c32)cc1O | i | 35µM* | ? | 63µM*
COc1ccc(NC(=O)N2CCOC(c3ccc(Cl)cc3)C2)c(C)c1 (centres undefined) | i | -28% | -16% | ?
Clc1cc(NC2CCCCCC2)n2nccc2n1 | i | ? | 4%[70.6 µM] | 89µM*
O=[S+]([O-])(c1cccs1)N1CCC2(CC(c3cccnc3)=NO2)C1 (centres undefined) | . | 1% | . | -7%
COc1ccc(-c2noc(-c3nc(-c4cccnc4)no3)n2)cc1 | i | 4% | -1% | 13%
COCCn1ncc(N2CCCC(CC(=O)NCc3ccc(C)o3)C2)cc1=O (centres undefined) | i | -10% | 1% | 1%
COc1ccc(Nc2ccnc(N3CCC(NC(=O)c4ccccn4)CC3)n2)cc1 | . | 40µM* | . | ?
CC(=O)Nc1cccc(-c2cc3c(ccn3C)c(C(=O)NCc3cccnc3)n2)c1 | i | 25µM* | -21%[70.6 µM] | ?
O=C(NCCNC(=O)c1cccc(-c2ccsc2)c1)c1ccc(Cl)nc1 | . | -1% | . | -6%
COc1cccc(NC(=O)c2cnc3c(c2)N([S+](=O)([O-])c2cccnc2)CCC3)c1 | i | ? | 0%[70.6 µM] | -22%[172 µM]
COCCCn1c(C)cnc1C1CCN(C(=O)NCC(=O)OC)C1 (centres undefined) | i | -2% | 3% | i
Cc1cc(C)n(-c2cccc(CN3CCN(C4CCNC4)CC3)c2)n1 (centres undefined) | i | i | 4% | i
N#Cc1ccc(CN2CC3(Cc4ccccc4C(=O)N3)C2)cc1 | . | 35µM* | . | ?
Cc1ccc(CN2CC(Oc3ccccc3C(=O)NC3CC3)C2)cc1 | i | ? | -2% | ?
COc1ccc(CCNC(=O)C2CCCN2C(=O)c2cccc(-c3cccnc3)c2)cc1 (centres undefined) | . | -11% | . | -25%
COc1ccc(-c2ccc3ncc(Nc4ccc(F)c(Cl)c4)n3n2)cn1 | i | ? | 5%[70.6 µM] | -13%[172 µM]
Cc1ccc(C(=O)N2C(C(=O)NCc3ccccc3)COC23CCN(C(=O)C2CC2)CC3)cc1 (centres undefined) | i | -19% | -2% | 4%
O=C(NC1CCCC1)N1CC(Oc2ccc(-c3nc(-c4ccccc4)no3)cc2)C1 | ? | -21% | 0.32µM* | ?
COc1ccc(CN2C(=O)CO[C@H](c3ccc(NS(=O)(=O)c4ccc(F)cc4)cc3)[C@H]2CO)cc1 | i | 35µM* | 1% | -20%
O=c1cc(-c2cccnc2)oc2c(NCc3ccccc3)nccc12 | ? | 22µM* | 5%[70.6 µM] | ?
Cc1cc(-c2cc3c(cn2)CN(Cc2ccc(C(F)(F)F)cc2)CCN3)ccn1 | 63µM* | 79µM* | 28µM* | 63µM*
COc1cccc(-c2ccc(NC(=O)C3CCCN(Cc4cc(C(C)C)n[nH]4)C3)cc2)c1 (centres undefined) | i | 40µM* | ? | 22µM*
CN(CCO)C[C@@H]1CN(C(=O)c2ccc3c(c2)CCC3)C[C@@H]1CO | i | 4% | 4% | -12%
CCOc1cc(C(=O)NC2CCN(c3cc(-c4ccc(OC)cc4)[nH]n3)C2)cc(OCC)c1OCC (centres undefined) | i | 22µM* | 3% | 40µM*
CC(C)C(=O)Nc1ccc(C2(C(=O)NCc3cccs3)CCCCC2)cc1 | i | 32µM* | 6% | ?
CC(C)c1nc2c(c(-c3ccc(O)cc3)n1)CN(Cc1ccc(OC(F)(F)F)cc1)CC2 | i | 22µM* | 0% | 22µM*
Cc1ccc(Nc2ccnc(N3CCC(C(=O)NC4CCCC4)CC3)n2)cc1 | . | 35µM* | . | 45µM*

Screens from PubChem.
